The target in assay [1] is Paired box protein Pax-6 (Homo sapiens) (UniProt P26367). Kind of assay: ATG_Pax6_CIS: Attagene CIS-FACTORIAL HepG2 Assay for human Paired Box 6 (PAX6) (AID 2282956). The note with it: HepG2 CIS-FACTORIAL PAX6 reporter transcription, RNA readout; actives raise or lower the signal. In a few lines: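 Transient MRTU transfection of HepG2 → compound exposure 24 h → TriZol RNA, oligo(dT) RT → PCR, 6-FAM primer extension, HpaI cut → capillary electrophoresis; activity fitted both directions against DMSO.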
Chain of Paired box protein Pax-6 (Homo sapiens) (P26367 whole entry, looked up): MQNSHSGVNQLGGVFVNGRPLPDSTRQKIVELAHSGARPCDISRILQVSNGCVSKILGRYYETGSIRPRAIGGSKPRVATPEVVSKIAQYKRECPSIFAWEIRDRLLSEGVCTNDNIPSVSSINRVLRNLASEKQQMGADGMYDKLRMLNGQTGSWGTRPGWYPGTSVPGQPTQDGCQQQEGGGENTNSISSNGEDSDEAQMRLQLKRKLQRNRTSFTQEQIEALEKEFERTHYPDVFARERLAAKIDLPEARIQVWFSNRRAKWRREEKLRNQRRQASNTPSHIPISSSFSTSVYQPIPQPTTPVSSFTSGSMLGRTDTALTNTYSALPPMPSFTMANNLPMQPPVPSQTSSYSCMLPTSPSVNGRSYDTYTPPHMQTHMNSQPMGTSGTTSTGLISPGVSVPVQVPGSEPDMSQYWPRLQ

Assay [2] can be described thus: ATG_PXRE_CIS: Attagene CIS-FACTORIAL HepG2 Assay for human Pregnane X Receptor Element (PXRE) (AID 2282957). As to conditions: HepG2 Attagene CIS-FACTORIAL PXRE reporter, mRNA; actives raise or lower the signal. In a few lines: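 Transfect HepG2 with MRTUs (cis promoter elements); dose chemical, incubate 24 h; isolate RNA, RT with oligo(dT), PCR, 6-FAM label, HpaI cut, CE. Gain/loss fit vs DMSO.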

The nature of assay [3]: ATG_RORE_CIS: Attagene CIS-FACTORIAL HepG2 Assay for human RAR-related Orphan Receptor Element (RORE) (AID 2282959). The note with it: HepG2 Attagene cis-factorial RORE reporter, mRNA; actives raise or lower the signal. The essentials: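 Transfect HepG2 with MRTUs; treat 24 h; extract RNA; RT with oligo(dT); PCR with reporter-specific primers; 6-FAM primer extension; HpaI digest 2 h at 37 C; capillary electrophoresis. Fit vs DMSO, bidirectional.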

Assay [4] can be described thus: ATG_Sox_CIS: Attagene CIS-FACTORIAL HepG2 Assay for human SRY-box transcription factor (SOX) (AID 2282960). As to conditions: HepG2 Attagene cis-factorial SOX reporter, mRNA; actives raise or lower the signal. In a few lines:
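Fluorescence-labelled cDNA fragments from reporter transcripts, sized by CE, give the signal. Cells: HepG2, transiently transfected with cis-regulated reporter units. Exposure 24 h; DMSO negative control; bidirectional curve fitting.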

Assay [5] addresses Transcription factor Sp1 (Homo sapiens) (UniProt P08047). Kind of assay: ATG_Sp1_CIS: Attagene CIS-FACTORIAL HepG2 Assay for human Specificity Protein 1 (Sp1) (AID 2282961). As to conditions: HepG2 Sp1 cis-reporter transcription, actives raise or lower the signal. The essentials: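 Chemicals are dosed onto HepG2 cells transfected with multiple cis-promoter reporter constructs, and after 24 h reporter RNA is reverse-transcribed, PCR-amplified and resolved by capillary electrophoresis for fluorescence quantitation; activity is scored up or down against DMSO.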

The nature of assay [6]: ATG_SREBP_CIS: Attagene CIS-FACTORIAL HepG2 Assay for human Sterol Regulatory Element Binding (SREBP) (AID 2282962). As to conditions: HepG2 Attagene cis-factorial SREBP reporter, mRNA; actives raise or lower the signal. In a few lines: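 Transfected HepG2 (cis-regulated reporter library, endogenous TFs) → compound 24 h → total RNA → oligo(dT) RT → reporter-specific PCR → FAM primer extension, HpaI cut → CE fluorescence. Fit bidirectional vs DMSO.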

Assay [7] concerns the target Signal transducer and activator of transcription 3 (Homo sapiens) (UniProt P40763). Kind of assay: ATG_STAT3_CIS: Attagene CIS-FACTORIAL HepG2 Assay for human Signal Transducer and Activator of Transcription 3 (STAT3) (AID 2282963). As to conditions: HepG2, Attagene cis-factorial STAT3 reporter transcription; actives raise or lower the signal. In a few lines: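 Values derive from bidirectional fits relative to DMSO of reporter mRNA levels, measured by RT-PCR with capillary electrophoresis, in HepG2 cells carrying transiently transfected cis-regulated reporter units and exposed 24 h.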

Assay [8] can be described thus: ATG_TA_CIS: Attagene CIS-FACTORIAL HepG2 Assay for human TA Basal Promoter (AID 2282964). The note with it: HepG2 Attagene CIS-factorial TA basal promoter reporter; actives raise or lower the signal. The essentials:
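Read-out: fluorescent reporter-transcript fragments resolved by capillary electrophoresis after RT-PCR and HpaI digestion. Source: HepG2 cells carrying transiently transfected multi-reporter cis constructs, treated 24 h. Endpoint fitted bidirectionally relative to DMSO.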

Assay [9] is described as follows: ATG_TCF_b_cat_CIS: Attagene CIS-FACTORIAL HepG2 Assay for human T-Cell-Factor with beta-catenin (TCF/b-cat) (AID 2282965). The note with it: HepG2 TCF/beta-catenin cis-reporter transcription, actives raise or lower the signal. In a few lines:
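HepG2, transient MRTU transfection, cis-element-driven reporters (endogenous TFs). 24 h compound exposure. Readout: reporter mRNA by RT-PCR + 6-FAM primer extension, HpaI digest, capillary electrophoresis. Gain/loss fit vs DMSO baseline.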

Assay [10] can be described thus: ATG_TGFb_CIS: Attagene CIS-FACTORIAL HepG2 Assay for human Transforming Growth Factor (TGF) (AID 2282967). The note with it: HepG2 Attagene CIS TGFb reporter, mRNA transcription; actives raise or lower the signal. In a few lines: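 Transient MRTU transfection of HepG2 (FuGene 6). Dose 24 h. TriZol RNA, oligo(dT) RT, PCR, 6-FAM primer extension, HpaI cut, CE. Bidirectional fit, DMSO = baseline.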

Assay [11] in a line: ATG_VDRE_CIS: Attagene CIS-FACTORIAL HepG2 Assay for human Vitamin D Receptor Element (VDRE) (AID 2282968). The note with it: HepG2 VDRE cis-reporter transcription, actives raise or lower the signal. The essentials: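 Cell-based multiplexed reporter format in human liver HepG2 cells, 24 h post-dose. Fluorescence from capillary electrophoresis of reporter cDNA gives the signal, with DMSO as negative control and baseline.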

Assay [12] has as its target Nuclear receptor subfamily 1 group I member 3 (Homo sapiens) (UniProt Q14994). Kind of assay: ATG_CAR_TRANS: Attagene TRANS-FACTORIAL HepG2 Assay for human Constitutive Androstane Receptor (CAR) (AID 2282969; active = hit-call score of the fitted dose curve at least 0.9, where 1 is the maximum;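 note: activators raise reporter mRNA above DMSO so AC50 marks induction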). As to conditions: HepG2 Attagene TRANS-FACTORIAL CAR reporter. The essentials:
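HepG2 cells transiently transfected with GAL4-UAS reporter units; TRANS format reads activity of exogenous chimeric NR-Gal4 protein. After 24 h dosing, reporter mRNA quantified by RT-PCR, 6-FAM labelling and capillary electrophoresis; gain of signal fitted against DMSO.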

Assay [13] is described as follows: ATG_M_19_TRANS: Attagene TRANS-FACTORIAL HepG2 Assay for M19 Transcription Factor (Internal Marker) (AID 2282974; active = hit-call score of the fitted dose curve at least 0.9, where 1 is the maximum). The note with it: HepG2 Attagene TRANS-FACTORIAL M19 internal marker reporter. In a few lines: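 Multiplexed TRANS format: HepG2 liver cells bearing transient GAL4-UAS reporter units, chemical treatment 24 h, reporter transcripts quantified by RT-PCR plus capillary electrophoresis. DMSO defines baseline.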

A short description of assay [14]: ATG_GAL4_TRANS: Attagene TRANS-FACTORIAL HepG2 Assay for GAL4 (Internal Marker) (AID 2282976; active = hit-call score of the fitted dose curve at least 0.9, where 1 is the maximum). As to conditions: HepG2 Attagene TRANS GAL4 internal marker reporter. In a few lines: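 First, HepG2 cells were transfected with reporter units under GAL4-UAS control. Next, they were treated with chemical for 24 h. Finally, RNA was reverse-transcribed, PCR-amplified, FAM-labelled and resolved by capillary electrophoresis, with induction scored against DMSO.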

Assay [15] concerns the target X-box-binding protein 1 (Homo sapiens) (UniProt P17861). Kind of assay: ATG_Xbp1_CIS: Attagene CIS-FACTORIAL HepG2 Assay for human X-box Binding Protein 1 (XBP1) (AID 2282972). The note with it: HepG2 XBP1 cis-element reporter, Attagene multiplex; actives raise or lower the signal. In a few lines:
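HepG2, transient MRTU transfection (cis-promoter driven), 24 h compound exposure. Total RNA → oligo(dT) RT → PCR → 6-FAM labeling → HpaI cut → CE. Bidirectional fit vs DMSO.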

Assay [16] in a line: ATG_TAL_CIS: Attagene CIS-FACTORIAL HepG2 Assay for human TAL Basal Promoter (AID 2282966).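 Note: background control endpoint measuring basal TAL promoter reporter mRNA not a specific factor.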 The note with it: HepG2 Attagene cis-factorial TAL promoter reporter; actives raise or lower the signal. The essentials:
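Fluorescence of labelled reporter cDNA fragments, resolved by capillary electrophoresis, gave the readout. Human HepG2 liver cells carried transiently transfected cis-element reporter units and were treated for 24 hours; activity was fitted bidirectionally against DMSO.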

Assay [17] addresses Estrogen receptor (Homo sapiens) (UniProt P03372). Put plainly: ATG_ERa_TRANS: Attagene TRANS-FACTORIAL HepG2 Assay for human Estrogen Receptor alpha (ERa) (AID 2282970; active = hit-call score of the fitted dose curve at least 0.9, where 1 is the maximum). The note with it: HepG2 Attagene TRANS ERa GAL4 reporter, mRNA. The essentials: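 Human liver HepG2, transient transfection of multiple GAL4-UAS reporter units; TRANS format (exogenous NR-Gal4 chimera). 24 h dosing. Readout: reporter mRNA, RT-PCR, 6-FAM primer extension, HpaI digest, capillary electrophoresis. Positive direction vs DMSO.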

Assay [18] deals with Steroid hormone receptor ERR1 (Homo sapiens) (UniProt P11474). Kind of assay: ATG_ERRa_TRANS: Attagene TRANS-FACTORIAL HepG2 Assay for human Estrogen-Related Receptor alpha (ERRa) (AID 2282971; active = hit-call score of the fitted dose curve at least 0.9, where 1 is the maximum). The note with it: HepG2 Attagene TRANS reporter, ERRa transactivation. The essentials:
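Reporter transcript induction was quantified by RT-PCR and capillary electrophoresis of FAM-labelled, HpaI-cut products after 24 h treatment of HepG2 cells carrying transiently transfected GAL4-UAS reporter units and an exogenous ERRa-Gal4 fusion; activity scored as increase over DMSO.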

Assay [19] addresses Estrogen-related receptor gamma (Homo sapiens) (UniProt P62508). Kind of assay: ATG_ERRg_TRANS: Attagene TRANS-FACTORIAL HepG2 Assay for human Estrogen-Related Receptor gamma (ERRg) (AID 2282977; active = hit-call score of the fitted dose curve at least 0.9, where 1 is the maximum;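 note: hits increase reporter signal over DMSO so potencies reflect activators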). The note with it: HepG2 Attagene TRANS reporter, ERRg transactivation. The essentials: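 HepG2 cells transiently transfected with multiplexed GAL4-UAS reporter units and chimeric NR-Gal4 constructs were exposed to test chemicals for 24 h. Reporter mRNA was measured by RT-PCR, 6-FAM primer extension, HpaI digestion and capillary electrophoresis; gain-of-signal versus DMSO.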

Structures are written as SMILES. Records with an inconclusive call do not appear. Calls of active or inactive are those of the source. Rule for the calls, unless noted: active = hit-call score of the fitted dose curve at least 0.9, where 1 is the maximum; inactive = score below 0.9.

Chain of Transcription factor Sp1 (Homo sapiens) (P08047 whole entry, looked up): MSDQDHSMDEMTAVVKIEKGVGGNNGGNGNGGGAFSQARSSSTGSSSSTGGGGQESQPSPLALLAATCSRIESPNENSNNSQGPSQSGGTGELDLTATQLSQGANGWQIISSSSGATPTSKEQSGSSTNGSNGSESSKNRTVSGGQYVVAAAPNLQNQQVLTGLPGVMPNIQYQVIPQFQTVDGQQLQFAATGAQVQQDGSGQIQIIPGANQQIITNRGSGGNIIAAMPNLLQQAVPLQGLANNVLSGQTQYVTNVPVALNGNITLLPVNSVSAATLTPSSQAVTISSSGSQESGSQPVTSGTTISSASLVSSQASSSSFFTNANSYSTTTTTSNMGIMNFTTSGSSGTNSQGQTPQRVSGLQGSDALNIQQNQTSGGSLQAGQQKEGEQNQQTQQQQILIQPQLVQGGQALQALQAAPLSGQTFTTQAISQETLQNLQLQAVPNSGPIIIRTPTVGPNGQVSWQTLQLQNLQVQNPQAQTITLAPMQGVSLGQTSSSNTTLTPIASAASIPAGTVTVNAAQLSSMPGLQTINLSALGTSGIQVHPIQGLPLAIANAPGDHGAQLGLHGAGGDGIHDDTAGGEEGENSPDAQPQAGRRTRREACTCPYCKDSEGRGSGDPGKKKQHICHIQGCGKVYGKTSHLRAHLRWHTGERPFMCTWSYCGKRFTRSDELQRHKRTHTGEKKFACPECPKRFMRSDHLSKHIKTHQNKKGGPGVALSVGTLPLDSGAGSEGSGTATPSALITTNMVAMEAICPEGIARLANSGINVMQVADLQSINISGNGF
Chain of Estrogen receptor (Homo sapiens) (P03372 whole entry, looked up, the tested form may be a part): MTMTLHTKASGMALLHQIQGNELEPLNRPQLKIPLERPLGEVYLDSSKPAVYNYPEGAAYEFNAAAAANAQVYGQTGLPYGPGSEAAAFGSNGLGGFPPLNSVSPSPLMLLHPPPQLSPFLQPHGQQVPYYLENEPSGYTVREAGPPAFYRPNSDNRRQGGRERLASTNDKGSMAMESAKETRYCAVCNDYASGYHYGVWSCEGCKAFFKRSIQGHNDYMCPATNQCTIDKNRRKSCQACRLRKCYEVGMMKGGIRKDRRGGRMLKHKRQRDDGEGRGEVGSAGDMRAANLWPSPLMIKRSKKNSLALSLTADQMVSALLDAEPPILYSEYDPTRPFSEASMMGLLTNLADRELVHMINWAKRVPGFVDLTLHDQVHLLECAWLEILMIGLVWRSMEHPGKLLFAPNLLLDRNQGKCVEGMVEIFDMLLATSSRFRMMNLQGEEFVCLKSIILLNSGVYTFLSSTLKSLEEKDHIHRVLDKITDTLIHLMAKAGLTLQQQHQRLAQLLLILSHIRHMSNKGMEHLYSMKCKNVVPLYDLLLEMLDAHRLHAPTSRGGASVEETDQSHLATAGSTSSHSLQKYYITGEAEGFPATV
Chain of X-box-binding protein 1 (Homo sapiens) (P17861 whole entry, looked up): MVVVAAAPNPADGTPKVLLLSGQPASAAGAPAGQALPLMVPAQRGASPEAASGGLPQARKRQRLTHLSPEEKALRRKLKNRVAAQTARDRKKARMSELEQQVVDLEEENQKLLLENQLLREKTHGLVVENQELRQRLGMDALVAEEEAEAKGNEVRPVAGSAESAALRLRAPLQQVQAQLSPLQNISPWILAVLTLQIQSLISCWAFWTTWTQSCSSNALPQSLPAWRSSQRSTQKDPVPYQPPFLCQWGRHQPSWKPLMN
Chain of Signal transducer and activator of transcription 3 (Homo sapiens) (P40763 whole entry, looked up): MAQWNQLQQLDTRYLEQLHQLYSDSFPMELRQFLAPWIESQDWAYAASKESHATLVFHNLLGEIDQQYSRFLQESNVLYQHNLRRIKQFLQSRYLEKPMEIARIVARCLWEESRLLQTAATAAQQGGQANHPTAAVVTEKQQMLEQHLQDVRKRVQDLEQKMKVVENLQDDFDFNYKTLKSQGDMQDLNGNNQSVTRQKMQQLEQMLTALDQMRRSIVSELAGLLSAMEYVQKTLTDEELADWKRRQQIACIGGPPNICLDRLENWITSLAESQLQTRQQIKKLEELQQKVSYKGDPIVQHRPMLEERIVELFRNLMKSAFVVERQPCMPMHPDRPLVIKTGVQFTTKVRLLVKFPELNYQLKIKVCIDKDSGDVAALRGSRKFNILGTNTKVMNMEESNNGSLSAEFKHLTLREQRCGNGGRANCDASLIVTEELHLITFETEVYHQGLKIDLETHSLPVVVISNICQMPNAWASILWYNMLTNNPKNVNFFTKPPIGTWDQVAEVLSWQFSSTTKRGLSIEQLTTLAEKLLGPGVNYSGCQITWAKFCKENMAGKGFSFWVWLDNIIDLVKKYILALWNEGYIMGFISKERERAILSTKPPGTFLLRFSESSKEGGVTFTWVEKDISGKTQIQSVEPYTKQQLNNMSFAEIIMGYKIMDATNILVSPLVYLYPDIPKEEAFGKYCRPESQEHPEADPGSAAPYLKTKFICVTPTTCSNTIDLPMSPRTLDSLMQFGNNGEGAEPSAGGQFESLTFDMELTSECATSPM
Chain of Nuclear receptor subfamily 1 group I member 3 (Homo sapiens) (Q14994 whole entry, looked up, the tested form may be a part): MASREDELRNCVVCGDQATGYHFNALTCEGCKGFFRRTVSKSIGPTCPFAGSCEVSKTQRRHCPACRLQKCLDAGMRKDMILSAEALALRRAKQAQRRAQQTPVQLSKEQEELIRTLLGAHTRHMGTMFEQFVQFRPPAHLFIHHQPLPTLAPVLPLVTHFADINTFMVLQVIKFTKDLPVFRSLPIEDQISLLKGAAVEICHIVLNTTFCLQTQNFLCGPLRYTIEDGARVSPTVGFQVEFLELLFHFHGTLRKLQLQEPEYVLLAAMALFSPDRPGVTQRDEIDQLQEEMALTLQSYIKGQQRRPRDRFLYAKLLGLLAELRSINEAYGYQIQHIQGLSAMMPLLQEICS
Chain of Estrogen-related receptor gamma (Homo sapiens) (P62508 whole entry, looked up, the tested form may be a part): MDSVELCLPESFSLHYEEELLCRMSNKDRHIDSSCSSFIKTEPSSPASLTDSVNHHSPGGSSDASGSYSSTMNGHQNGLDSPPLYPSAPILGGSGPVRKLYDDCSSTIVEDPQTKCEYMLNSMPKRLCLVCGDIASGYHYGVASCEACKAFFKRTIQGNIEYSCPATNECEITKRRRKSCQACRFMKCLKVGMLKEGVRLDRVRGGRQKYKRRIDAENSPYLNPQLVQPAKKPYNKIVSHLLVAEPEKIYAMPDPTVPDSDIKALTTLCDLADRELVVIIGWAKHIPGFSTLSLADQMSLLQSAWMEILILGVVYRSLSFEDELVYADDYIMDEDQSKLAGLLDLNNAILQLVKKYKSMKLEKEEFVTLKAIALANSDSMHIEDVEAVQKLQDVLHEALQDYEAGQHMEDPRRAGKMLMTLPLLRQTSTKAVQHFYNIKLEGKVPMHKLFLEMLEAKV
Chain of Steroid hormone receptor ERR1 (Homo sapiens) (P11474 whole entry, looked up, the tested form may be a part): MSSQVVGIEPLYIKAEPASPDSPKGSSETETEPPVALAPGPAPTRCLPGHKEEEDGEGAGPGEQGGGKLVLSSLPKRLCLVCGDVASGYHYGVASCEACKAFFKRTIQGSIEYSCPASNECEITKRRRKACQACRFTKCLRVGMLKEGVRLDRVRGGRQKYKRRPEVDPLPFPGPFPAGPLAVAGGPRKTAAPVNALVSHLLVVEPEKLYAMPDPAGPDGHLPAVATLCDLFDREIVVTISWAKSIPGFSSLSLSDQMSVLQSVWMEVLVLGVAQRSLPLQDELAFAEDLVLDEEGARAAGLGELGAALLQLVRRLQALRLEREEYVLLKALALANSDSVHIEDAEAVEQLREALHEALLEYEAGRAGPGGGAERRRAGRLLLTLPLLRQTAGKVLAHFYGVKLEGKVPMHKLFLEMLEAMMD

With `O=C(O)c1cc(Cl)cc([N+](=O)[O-])c1Cl`, the result in assay [1], in assay [2], in assay [3], in [4], in [5] and in assay [6] was inactive. In addition, the result in assay [7], in assay [8], in assay [9], in [10], in assay [11] and in assay [12] was inactive. Besides, the outcome in [13] and in assay [14] was inactive.
A word on the AC50: it is the midpoint of the concentration-response curve, whichever way the signal moves. With `NC(CO)(CO)CO`, the call in [1], in assay [3], in assay [4], in assay [5], in assay [7] and in assay [8] was inactive. For the same molecule, the molecule was called inactive in assay [9], in assay [10], in assay [11] and in [15]. In addition, the AC50 in assay [2] is 42 µM (active).
For `CC(C)(C)C(=O)C=Cc1ccc(Cl)cc1`, the concentration at half-maximal activity (AC50) is 36.8 µM (active) in assay [1]; 5.18 µM (active) in assay [2]; 25.1 µM (active) in assay [4]; 27.3 µM (active) in [5]; 164 µM (active) in assay [7]; 78.2 µM (active) in assay [8]. Further, the AC50 is 53.8 µM (active) in [9]; 100 µM (active) in [16]; 26.3 µM (active) in assay [11]; 24.8 µM (active) in assay [12]; 26.1 µM (active) in [17]; 66.4 µM (active) in assay [15]. The molecule was called inactive in [3], in assay [10], in assay [18], in [13] and in assay [19].
On to `CCCCC(CC)COCC1CO1` (centres undefined), for which the molecule was called inactive in assay [1], in assay [2], in [3], in assay [4], in assay [5] and in [6]. The molecule was classed as inactive in [7], in assay [8], in assay [9], in assay [10], in [11] and in [17]. For the same molecule, the molecule was classed as inactive in assay [15], in assay [14] and in assay [19].
In the case of `C[C@]12CCC(=O)C=C1CC[C@@H]1[C@@H]2C(=O)C[C@@]2(C)[C@H]1CC[C@]2(O)C(=O)CO`, the outcome in assay [1], in assay [3], in assay [4], in [5], in [6] and in [8] was inactive. For the same molecule, the molecule was classed as inactive in assay [9], in assay [16], in [17], in assay [15] and in [14]. In addition, in [2], the AC50 was 39.5 µM (active).

The values above are taken from PubChem BioAssay (EPA / NIEHS).
